# Paper PMC4336329 (PLoS ONE, 2015)
# Screen size: about 310,000 compounds; about 14,000 (4.5%) showed an effect of 50% or more. The effect is printed as a negative number. This excerpt belongs to a sample that is enriched for strong results.
# Molecular target: human ether-à-go-go-related gene (hERG) potassium channel (human, UniProt Q12809)
# Experiment: primary screen, population patch clamp on CHO cells stably expressing hERG; higher = less effect of the substance
# 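Also: peak tail current of the secondary pulse compared with the same well before compound.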
# human ether-à-go-go-related gene (hERG) potassium channel, sequence (Q12809 whole entry, looked up): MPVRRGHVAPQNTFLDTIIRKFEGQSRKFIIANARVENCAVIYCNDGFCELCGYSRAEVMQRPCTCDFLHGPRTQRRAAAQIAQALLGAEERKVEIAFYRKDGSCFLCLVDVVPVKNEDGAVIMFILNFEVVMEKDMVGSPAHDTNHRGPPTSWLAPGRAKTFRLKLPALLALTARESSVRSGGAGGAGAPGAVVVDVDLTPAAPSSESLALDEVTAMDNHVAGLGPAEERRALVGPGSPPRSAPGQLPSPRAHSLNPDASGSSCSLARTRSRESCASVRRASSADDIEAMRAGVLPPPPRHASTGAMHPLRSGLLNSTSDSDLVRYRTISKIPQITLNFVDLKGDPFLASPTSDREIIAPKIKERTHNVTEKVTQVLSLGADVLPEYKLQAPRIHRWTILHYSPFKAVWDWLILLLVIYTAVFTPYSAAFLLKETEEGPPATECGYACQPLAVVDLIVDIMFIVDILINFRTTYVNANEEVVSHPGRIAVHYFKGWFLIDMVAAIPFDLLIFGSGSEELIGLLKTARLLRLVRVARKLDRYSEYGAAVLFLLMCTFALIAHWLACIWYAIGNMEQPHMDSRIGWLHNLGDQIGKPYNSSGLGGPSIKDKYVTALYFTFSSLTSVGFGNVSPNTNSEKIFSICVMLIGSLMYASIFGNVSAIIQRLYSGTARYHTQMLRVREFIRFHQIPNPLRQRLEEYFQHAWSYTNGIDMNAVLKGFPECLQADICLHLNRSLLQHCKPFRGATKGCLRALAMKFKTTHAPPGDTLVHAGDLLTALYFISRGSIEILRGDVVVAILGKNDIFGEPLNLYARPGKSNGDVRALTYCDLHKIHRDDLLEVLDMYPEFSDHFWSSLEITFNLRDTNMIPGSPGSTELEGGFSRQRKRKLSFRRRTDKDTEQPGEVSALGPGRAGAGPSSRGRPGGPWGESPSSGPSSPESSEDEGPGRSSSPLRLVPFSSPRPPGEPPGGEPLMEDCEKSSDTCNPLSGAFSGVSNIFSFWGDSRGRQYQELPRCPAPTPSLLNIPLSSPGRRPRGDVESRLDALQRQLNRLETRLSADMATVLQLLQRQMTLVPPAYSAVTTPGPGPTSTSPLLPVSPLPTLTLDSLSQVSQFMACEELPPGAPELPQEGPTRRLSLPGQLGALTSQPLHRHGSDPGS
row,Compound,"hERG current change (%, negative = inhibition) at 10uM [%]"
1,Cc1cc(C(=O)N2CCN(c3ccccc3)CC2)c(C)o1,-1.46
2,C(=N\N=C\c1cccs1)/c1cccs1,-2.57
3,Cc1cc(C)c(S(=O)(=O)c2c(C)cccc2C)c(OCC(C)C)n1,2.76
4,CC(C)CCNC(=O)NC(=O)CSc1nnc(-c2ccccc2Br)o1,-5.73
5,Cc1ccc(-c2onc(C)c2C)cc1S(=O)(=O)N1CCOc2ccccc21,9.26
6,Nc1ccccc1SCc1ccccc1,-2.24
7,CN(Cc1ccccc1)C(=O)C1CCCN(Cc2cccc(Cl)c2)C1.O=C(O)C(=O)O (centres unmarked),-23.5
8,CC(NC(=O)CCn1nc(-c2ccc(Cl)cc2)ccc1=O)c1ccccc1 (centres unmarked),-60.6
9,COc1ccccc1OCCCCCCN1CCOCC1.O=C(O)C(=O)O,0.0271
10,COc1ccccc1NC(=O)c1sc2nc(-c3ccco3)ccc2c1N,1.24
11,COc1ccc(-c2cc(C(=O)NC3CC3)c3ccccc3n2)cc1,-64.5
12,CN1CCN(CCc2nc3cc(NC(=O)COc4ccccc4)ccc3n2C)CC1,-32.6
13,Cc1ccccc1N1CCN(C2CCCN(C(=O)c3cnsn3)C2)CC1 (centres unmarked),-58.2
14,COc1ccccc1C1=NOC(C)(c2sc(-c3ccccc3)nc2C)C1 (centres unmarked),21.7
15,CC1CCN(CC(O)COCCC23CC4CC(CC(C4)C2)C3)CC1.Cl (centres unmarked),-51.5
16,CN(C(=O)C1CCN(S(=O)(=O)c2cccs2)CC1)c1ccccc1,-16.9
17,O=C(C1CCCCC1)N1CCC(CO)(Cc2ccccc2Cl)CC1,-15.3
18,COc1cc(CN2CCCC(CO)(Cc3ccccc3)C2)ccc1O (centres unmarked),-17.6
19,CCNC(=O)Nn1c(-c2ccccc2)nc2ccccc2c1=O,22.9
20,COC(=O)c1ccc(NC(=S)NCCc2cccc(C)c2)cc1,-2.3
21,Cc1cccc(Nc2ccc(S(=O)(=O)N3CCOCC3)cc2[N+](=O)[O-])c1,-30.2
22,CC1Cc2nc(SCC(=O)NCc3ccco3)n(-c3ccccc3)c(=O)c2S1 (centres unmarked),-33.5
23,COc1cccc(C(=O)NCCCn2ccnc2)c1,7.29
24,N#Cc1ccc(OCC(=O)OCC(=O)Nc2ccc(N3CCOCC3)cc2)cc1,-15.3
25,CCOc1ccc(CN2CCN(CC3CC3)CC2CCO)cc1 (centres unmarked),-67.1
26,N#CC(C#N)=C1C=CC=CN1/C(=C\c1ccccc1Cl)C(=O)c1ccccc1,8.73
